Test systems include HCT-15 colon; SNB-19 CNS; U251 CNS; PC-3 prostate; UACC-62 melanoma; LOX IMVI melanoma; SK-MEL-28 melanoma; SK-MEL-2 melanoma; EKVX NSCLC; SN12C renal; UO-31 renal; TK-10 renal; ACHN renal; CAKI-1 renal; CCRF-CEM leukemia; MOLT-4 leukemia; SK-MEL-5 melanoma; A498 renal.
Assay in all cases: NCI-60 one-dose screen, 48 h (100 = growth as untreated, 0 = no growth, -100 = all killed)
Common to all, as to conditions: 10 µM unless noted

This is part of a sample that, as a whole, favours compounds with a hit. Of some 83,000 tested, about 20% had one in any assay.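 Cells were grown in 96-well plates and exposed to the test compound at a single concentration for 48 hours; results are reported as percent growth, with values below 10 considered active.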 Values without a mark were called inactive. Active and inactive are the calls of the source.

As to `CN1C(=O)N(C)C2C1NN=c1s/c(=C\c3cccnc3)c(=O)n12` (stereo unspecified), the growth with HCT-15 colon is 42.2%; in the assay with SNB-19 CNS, 81.4%; with U251 CNS it was 90.2%; in the assay on PC-3 prostate, 65.9%; with UACC-62 melanoma it was 68.6%; in the assay with LOX IMVI melanoma it was 80.1%. The growth with SK-MEL-28 melanoma was 81.5%; with SK-MEL-2 melanoma it was 97.3%; in the assay with EKVX NSCLC, 89.6%; in the assay on SN12C renal, 93.5%; in the assay on UO-31 renal, 66.5%; in the assay on TK-10 renal, 109%. For the same molecule, the growth is 92.3% in the assay on ACHN renal, 57.6% in the assay with CAKI-1 renal, 79.8% in the assay on CCRF-CEM leukemia and 88.7% with MOLT-4 leukemia.

Take `COc1ccc(NC(=O)CSc2nc(-c3ccc(OC)c(OC)c3)cc(-c3cc(OC)c(OC)c(OC)c3)n2)cc1`: the growth in the assay with HCT-15 colon was 100%; in the assay with SNB-19 CNS it was 91.3%; in the assay with U251 CNS, 105%; with PC-3 prostate, 88.6%; in the assay on SK-MEL-5 melanoma it was 88.7%; in the assay on UACC-62 melanoma, 92.2%. For the same molecule, the growth in the assay on LOX IMVI melanoma was 97.1%; in the assay with SK-MEL-2 melanoma it was 89%; in the assay on EKVX NSCLC it was 108%; in the assay with SN12C renal, 93.9%; in the assay on UO-31 renal it was 35.4%; in the assay on TK-10 renal it was 96.8%. In addition, the growth in the assay on CAKI-1 renal was 83.8%; in the assay on A498 renal, 99.8%; in the assay with CCRF-CEM leukemia, 101%; with MOLT-4 leukemia, 84.8%.

For `CCO/C=N/C1=C(C#N)C(c2ccc(Cl)cc2)c2c(c3ccccc3n(C)c2=O)O1` (stereo unspecified), the growth in the assay on HCT-15 colon is 41.1%; in the assay with SNB-19 CNS it was 72.9%; with U251 CNS, 79.3%; in the assay with PC-3 prostate it was 63%; with UACC-62 melanoma it was 46.5%; in the assay with LOX IMVI melanoma it was 64.7%. Further, the growth was 83.9% in the assay with SK-MEL-28 melanoma; 85.4% in the assay with SK-MEL-2 melanoma; 74% in the assay with EKVX NSCLC; 74.6% with SN12C renal; 56.2% with UO-31 renal; 115% in the assay on TK-10 renal. Also, the growth in the assay with ACHN renal is 75.7%; in the assay on CAKI-1 renal, -0.281% (active); in the assay on A498 renal it was 47.9%; in the assay on CCRF-CEM leukemia, 66.9%; in the assay with MOLT-4 leukemia it was 75.2%.

`CC1(c2ccc(Cl)cc2)OC(=O)CC(=O)O1`: the growth with HCT-15 colon is 102%; in the assay with SNB-19 CNS it was 97%; in the assay with U251 CNS, 102%; with PC-3 prostate it was 101%; in the assay with SK-MEL-5 melanoma it was 110%; with UACC-62 melanoma, 102%. Besides, the growth was 106% in the assay on LOX IMVI melanoma; 112% with SK-MEL-28 melanoma; 98.4% in the assay with EKVX NSCLC; 102% in the assay with SN12C renal; 90.3% in the assay with UO-31 renal; 121% with TK-10 renal. Further, the growth is 98.5% in the assay with ACHN renal; 94.9% with CAKI-1 renal; 101% in the assay on A498 renal; 100% with CCRF-CEM leukemia; 100% in the assay on MOLT-4 leukemia.

Consider `CN(C)CCN1C(=O)c2ccc3c4c(ccc(c24)C1=O)C(=O)N(CCN=C=S)C3=O`, for which the growth in the assay on HCT-15 colon is -78.2% (active); with SNB-19 CNS, -92.3% (active); in the assay on U251 CNS it was -95.7% (active); in the assay with PC-3 prostate it was -80.3% (active); in the assay with UACC-62 melanoma it was -92.5% (active); in the assay with LOX IMVI melanoma it was -82.3% (active). In addition, the growth was -87.7% (active) in the assay with SK-MEL-28 melanoma; -75% (active) with SK-MEL-2 melanoma; -95.2% (active) in the assay with EKVX NSCLC; -89.5% (active) with SN12C renal; -95.4% (active) with UO-31 renal; -95.3% (active) with TK-10 renal. Further, the growth with CAKI-1 renal was -80% (active); in the assay with A498 renal it was -97.8% (active); in the assay with CCRF-CEM leukemia, -50.6% (active); in the assay with MOLT-4 leukemia, -52.2% (active).

In the case of `COc1ccc(Nc2nc(N)nc3c2CCN(Cc2ccc(OC)cc2OC)C3=O)cc1`, the growth was 91% in the assay on HCT-15 colon; 72.2% in the assay on SNB-19 CNS; 75.4% in the assay on U251 CNS; 90% in the assay on PC-3 prostate; 80.7% in the assay with SK-MEL-5 melanoma; 68% in the assay with UACC-62 melanoma. The growth with LOX IMVI melanoma was 71.9%; in the assay on SK-MEL-28 melanoma, 90%; in the assay on SK-MEL-2 melanoma, 93.7%; in the assay with EKVX NSCLC, 81.5%; in the assay on SN12C renal, 70.7%; in the assay with UO-31 renal, 60.3%. Besides, the growth was 84.8% in the assay on TK-10 renal; 80.7% in the assay on ACHN renal; 92.9% in the assay on CAKI-1 renal; 76.8% with A498 renal; 86.1% with CCRF-CEM leukemia; 80.7% with MOLT-4 leukemia.

On to `COc1cc(Cn2cc3c(c2)-c2oncc2CC3)cc(OC)c1OC`, for which the growth in the assay with HCT-15 colon was 16.3%; with SNB-19 CNS, 34.9%; in the assay with U251 CNS it was 17.2%; with PC-3 prostate it was 38.4%; with SK-MEL-5 melanoma, -36% (active); in the assay with UACC-62 melanoma, 41.9%. For the same molecule, the growth in the assay with LOX IMVI melanoma is 9.46% (active); with SK-MEL-28 melanoma it was 59.9%; in the assay on SK-MEL-2 melanoma it was 23.7%; in the assay on EKVX NSCLC it was 40.6%; with SN12C renal it was 30.2%; in the assay with UO-31 renal, 27.5%. In addition, the growth is 53.3% with TK-10 renal; 20.8% in the assay with CAKI-1 renal; -1.56% (active) with A498 renal; 17.3% in the assay on CCRF-CEM leukemia; 17.6% in the assay with MOLT-4 leukemia.

Regarding `O=C1Nc2ccc3c(c2/C1=C\c1cc2c(cc1Br)OCO2)OCO3`, the growth was 22.9% in the assay with HCT-15 colon; 42% in the assay with SNB-19 CNS; 13.4% in the assay with U251 CNS; 16.6% with PC-3 prostate; -19.9% (active) in the assay on SK-MEL-5 melanoma; 43.9% in the assay on UACC-62 melanoma. Also, the growth was -29.5% (active) in the assay on LOX IMVI melanoma; 19.4% with SK-MEL-28 melanoma; 42.4% in the assay on SK-MEL-2 melanoma; 37.3% with EKVX NSCLC; 26.7% in the assay with SN12C renal; -15.9% (active) in the assay with UO-31 renal. For the same molecule, the growth is -31.2% (active) with TK-10 renal; 11.4% with ACHN renal; -25.7% (active) in the assay with CAKI-1 renal; 19.1% in the assay on A498 renal; 35.7% in the assay with MOLT-4 leukemia.

With `COc1ccc2c(c1)cn1c3ccc(OC)cc3[nH]c(=O)c21`, the growth with HCT-15 colon was -84.4% (active); with SNB-19 CNS, 12.3%; in the assay on U251 CNS, -90.3% (active); with PC-3 prostate it was -72.7% (active); in the assay with SK-MEL-5 melanoma, 4.14% (active); with UACC-62 melanoma, 29.9%. Moreover, the growth was -79.5% (active) in the assay on LOX IMVI melanoma; 61% with SK-MEL-28 melanoma; -50.3% (active) with SK-MEL-2 melanoma; 48.5% with EKVX NSCLC; -11.8% (active) with SN12C renal; -74.8% (active) in the assay on UO-31 renal. In addition, the growth was -89.6% (active) in the assay with TK-10 renal; -98.3% (active) in the assay on ACHN renal; 41.2% with A498 renal; -64.8% (active) in the assay with CCRF-CEM leukemia; -41.6% (active) in the assay with MOLT-4 leukemia.
